This excerpt belongs to a sample that is enriched for hits.
Dicer processing = inhibitors of Dicer pre-microRNA processing, primary screen, biochemical, cat-ELCCA, chemiluminescence; Endoribonuclease Dicer (Homo sapiens), Q9UPY3; cat-ELCCA pre-miR-21 Dicer processing; stronger effect = higher value; z-score at 25 µM; actives 6% (n = 47,000); in the data active = z-score above about 3, passing the limit was not always enough;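 also: plate controls were vehicle for no effect and no enzyme for full effect; higher signal means more uncleaved substrate so more Dicer inhibition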
Starred values were filed as active, the others as inactive.

SMILES	Dicer processing
Cc1sc(NC(=O)CN(Cc2ccccc2)Cc2ccccc2)c(C#N)c1C	1.4
COc1ccccc1Nc1cc(=O)[nH]c(=O)[nH]1	3.58*
COc1ccccc1NC(=S)N/N=C/c1ccco1	1.44
Fc1c(CN2CCOCC2)cccc1CN1CCOCC1	1.63
O=C(O)/C=C/c1ccc(O)c(O)c1	0.75
CCOc1cc(C(Nc2ccccn2)c2ccc3ccc(C)nc3c2O)ccc1OC (configuration not stated)	0.5
N/C(Cc1csc2ccccc12)=N\O	0.88
O=C(CSc1nc2ccccc2nc1N1CCCCC1)NC1CCCCC1	1.56
COc1ccc(C2Oc3ccccc3C3CC(c4ccccc4O)=NN32)cc1O (configuration not stated)	1.63
COC(=O)Cn1c(=O)oc2ccccc21	-0.07
CC1C(c2ccccc2)OCCN1C(=O)CCC(=O)N1CCOC(c2ccccc2)C1C (configuration not stated)	5.63*
CC(=O)Nc1ccc(NC(=O)CCCC(=O)O)cc1	-2.43
COc1ccc(/C=C/c2nc3ccccc3n2C)cc1	1.15
OCCSc1nc2ccccc2n1Cc1ccccc1	-0.6
Nc1nc(Nc2ccccc2)sc1C(=O)c1ccc(F)cc1	1.68
CCOC(=O)c1c(O)c2ccccc2n(C)c1=O	0.14
CCOC(=O)NC(=S)NCc1ccco1	-0.43
CC(NC(=S)Nc1ccc(Oc2ccc(Cl)cc2)cc1)c1ccccc1 (configuration not stated)	3.89*
CCOC(=O)c1sc2nc(C)nc(N3CCN(C)CC3)c2c1C	0.55
COc1ccc(S(=O)(=O)N2CCC(C(=O)O)CC2)cc1	1.27
Cc1onc(-c2c(Cl)cccc2Cl)c1C(=O)NNc1cccc(C(F)(F)F)n1	0.88
CCCCCNc1ncnc2c1sc1nc3c(cc12)COC(C)(C)C3	1.75
O=C(CC1(O)C(=O)N(Cc2ccc(Cl)cc2)c2ccccc21)c1ccc2c(c1)OCO2 (configuration not stated)	2.38
CCOC(=O)c1cc(/C(N)=N/O)c(C)nc1C(F)(F)F	1.15
O=C(O)c1ccc(Br)s1	-0.34
SMILES	Dicer processing
Cn1c(=O)c2c(-c3ccccc3)n(CCCO)cc2n(C)c1=O	5.83*
COc1ccc(-n2sc3c(c2=S)-c2ccccc2NC3(C)C)cc1OC	2.01
CCOc1ccc(C2Nc3c(C)cccc3-c3cc(C)nn32)cc1 (configuration not stated)	1.22
O=C(CN1CCCCC1)N1c2ccccc2CCc2ccccc21	1.29
CCOC(=O)C1CCN(S(=O)(=O)c2ccc(Br)cc2)CC1	0.45
COc1ccc(N2C(=O)CC(N3CCN(CCO)CC3)C2=O)cc1 (configuration not stated)	-1.04
CCOC(=O)c1c(C)noc1-c1csc(Nc2c(C)cc(C)cc2C)n1	0.39
Cn1cncc1S(=O)(=O)/C(C#N)=C/c1ccccc1Sc1ccc(Cl)cc1	-1.54
COc1ccc2c(c1)c(=O)oc1cc(OCC(N)=O)ccc12	0.74
Cc1ccc(N2C(=O)C3C4C=CC(CO)(O4)C3C2=O)cc1Br (configuration not stated)	-0.21
CC(=O)c1cc2cc(Cl)cc(Cl)c2oc1=O	-0.41
Cc1cc(-c2nn(C)c(=O)c3ccccc23)cc(C)c1OCC(=O)NNC(=O)Nc1ccc(Cl)cc1	0.07
COc1nccnc1NS(=O)(=O)c1ccc(NCc2cc(Cl)ccc2O)cc1	3.71*
CCOc1ccc(C2CC(c3ccc(OCc4ccccc4)cc3)n3nc(N)nc3N2)cc1 (configuration not stated)	0.25
CC(=O)C(C)(C)OC(=O)NCCc1ccc(Cl)cc1	7.19*
COc1cc(C2Nc3ccccc3NC3=C2C(=O)CC(c2cccs2)C3)cc(Br)c1O (configuration not stated)	4.57*
CCOC(=O)c1sc(NC(=O)C(F)(F)F)c(C(=O)OCC)c1C	-2.6
Cc1coc(C)c1C(=O)CC1(O)C(=O)N(Cc2ccccc2)c2ccc(Br)cc21 (configuration not stated)	3.81*
Oc1ccccc1C=NCC1CCC(CN=Cc2ccccc2O)CC1 (configuration not stated)	-0.73
CCOc1ccc(S(=O)(=O)N2CN3CCN(C3)C2)cc1	3.25*
O=C1c2ccccc2C(=O)N1CNc1cccc(Cl)c1	-0.02
CC(=O)Nc1ccc(C(C)(C)C)cc1C#N	-0.68
CCOc1ccc(N2CCn3c2nc2c3c(=O)n(CC(=O)O)c(=O)n2C)cc1	1.7
O=C1C(=O)N(c2ccc(Cl)cc2)C(=S)/C1=C(/Nc1ccc(Cl)cc1)c1ccccc1	-1.13
Cc1cccc(Nc2nc3nonc3nc2Nc2ccc(F)cc2)c1C	2.43
SMILES	Dicer processing
Clc1nc(NCCN2CCOCC2)nc(NC2CCCCC2)n1	1.69
CC(=O)Nc1c(C)cc(Cl)cc1Cl	-0.62
CC1CN(Cc2c(O)ccc3c2oc(=O)c2ccccc23)CC(C)O1 (configuration not stated)	3.09*
Cc1ccc(C)c(S(=O)(=O)Nc2cc(Cl)c3oc(=O)sc3c2)c1	11.8*
COc1cccc(C2Nc3c(C)cc(C)cc3-c3cc(C)nn32)c1OC (configuration not stated)	4.86*
COCCCN1C(=O)C(=O)/C(=C(\O)c2ccc(F)cc2)C12C(=O)N(C)c1ccccc12 (configuration not stated)	2.27
Cc1ccc(-c2cnc3c(-c4ccc(Cl)cc4)c(C)nn3c2N)cc1	-0.44
CCCCCc1ccc(S(=O)(=O)Nc2nc(CC(=O)OCC)cs2)cc1	-1.55
CCOC(=O)c1c(O)c2ccccc2[nH]c1=O	0.85
COc1ccc(C2N(S(=O)(=O)c3ccccc3)CCN2S(=O)(=O)c2ccccc2)cc1	-1.72
Cc1ccc(F)cc1NC(=O)Nc1cc(C(C)(C)C)nn1C	4.02*
CCOc1ccc(C2c3c(oc4ccccc4c3=O)C(=O)N2c2nnc(C(C)C)s2)cc1OCC (configuration not stated)	0.09
O=C1NCCCC1C(=O)NCC(O)CO (configuration not stated)	-1
Cc1ccc2ccc(C(Nc3ccccn3)c3ccccc3C)c(O)c2n1 (configuration not stated)	0.11
CCOC(=O)C1=NN(c2ccccc2)C(=C2C(=O)c3ccccc3C2=O)S1	0.46
CCOC(=O)c1c(N=Cc2ccccc2[N+](=O)[O-])n[nH]c1C	3.72*
O=S(=O)(c1ccc(NC(=S)Nc2ccc3c(c2)OCO3)cc1)N1CCCCC1	0.12
CCOC(=O)c1cc(-c2ccccc2)sc1NC(=O)Nc1cccc(Cl)c1	-0.07
CCCCCCOc1ccc(OC(=O)c2ccncc2)cc1	8.88*
COc1ccc(/C=C(/C(=O)c2ccccc2OCc2ccccc2)[N+](=O)[O-])cc1	0.2
CCN(CC)CCn1c(NCc2cccc(Br)c2)nc2ccccc21	3.86*
CCSc1nc2c(c(=O)[nH]1)C1(CCCC1)Cc1ccccc1-2	0.22
CC1CCc2c(sc3ncnc(Sc4ccccc4)c23)C1 (configuration not stated)	-0.63
O=C(O)c1nc(-c2ccccc2)n(-c2ccccc2)n1	5.39*
Cc1nccc(-c2cccc(S(=O)(=O)NCc3c(-c4ccccc4)noc3C)c2)n1	-0.6
Cn1c(=O)c2c(nc(CN3CCN(c4ccccc4)CC3)n2CC(=O)C(C)(C)C)n(C)c1=O	0.91

Source: PubChem (Center for Chemical Genomics, University of Michigan)
